PubChem BioAssay (NCI)
This is part of a sample that, as a whole, favours compounds with a hit. Of some 79,000 tested, about 15% had one in any assay. No stated cut-off is given here; in the data, active means growth inhibition above about 70%; inactive means the rest.

Columns and labels:
[1] = NCI Yeast Anticancer Drug Screen. Data for the rad50 strain (AID 155);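 further: 0% = growth of vehicle-only cultures of the same strain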; conditions: S. cerevisiae rad50 strain growth inhibition; at 50.0 µM; hits give high values
In short: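 Vehicle-treated cultures provide the reference for the growth inhibition reported for compound-exposed, repair-deficient yeast.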

[2] = NCI Yeast Anticancer Drug Screen. Data for the mec2-1 strain (AID 157); conditions: S. cerevisiae mec2-1 strain, at 50.0 µM, hits give high values
In short: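 Strain: mec2-1 (DNA repair/cell cycle alteration). Compound exposure, then growth measured; inhibition expressed relative to vehicle.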

[3] = NCI Yeast Anticancer Drug Screen. Data for the sgs1 mgt1 strain (AID 161);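 further: 0% = growth of cultures given vehicle only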; conditions: S. cerevisiae sgs1 mgt1 strain, at 50.0 µM, hits give high values
In short: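 Test agents were incubated with a DNA-repair-mutant yeast strain. Growth was then read and compared against vehicle-treated controls.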

[4] = NCI Yeast Anticancer Drug Screen. Data for the cln2 rad14 strain (AID 165);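 further: 0% = growth equal to vehicle treated cultures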; conditions: S. cerevisiae cln2 rad14 strain, at 50.0 µM, hits give high values
In short: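 Compounds are applied to the cln2 rad14 yeast strain, and growth is then compared with that of vehicle-treated cultures to give inhibition.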

[5] = NCI Yeast Anticancer Drug Screen. Data for the bub3 strain (AID 167); conditions: S. cerevisiae bub3 mutant strain, at 50.0 µM, hits give high values
In short: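 Mutant yeast screening strain plus compound; vehicle-treated cultures serve as the 0% inhibition reference.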

[6] = NCI Yeast Anticancer Drug Screen. Data for the mlh1 rad18 strain (AID 175); conditions: S. cerevisiae mlh1 rad18 strain growth inhibition; at 50.0 µM; hits give high values
In short: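 Read-out is yeast growth inhibition, calculated against vehicle-only controls. The compound was applied to a strain engineered with DNA damage repair alterations.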

Measured: growth inhibition

O=c1c(SCc2ccc(Cl)cc2Cl)c(SCc2ccc(Cl)cc2Cl)cnn1-c1ccccc1
inactive: [1] 16.8% | [2] -1.4% | [3] 7.3% | [4] 23.9% | [5] 1.05% | [6] 4.05%

O=C(Nc1nc2ccc([N+](=O)[O-])cc2s1)C(=O)C(C(=O)c1ccncc1)C1OC(=O)c2ccccc21 (stereo not given)
inactive: [1] 24.1% | [2] 9.25% | [3] -19.5% | [4] 39.2% | [5] 49.8% | [6] 27.3%

Nc1cccc2nsnc12
inactive: [1] 3% | [2] -36.6% | [3] -42.2% | [4] 30.1% | [5] -5.05% | [6] -15.7%

C1CCCCCc2c(-c3n[nH]c4c3CCCCCCCCCC4)n[nH]c2CCCC1
inactive: [1] -8.1% | [2] -1.45% | [3] -8.2% | [4] 7.9% | [5] 2.75% | [6] 43.8%

CCSc1ccc(C)cc1
inactive: [1] 28.6% | [2] -3.15% | [3] -20.8% | [4] 26.5% | [5] -8.1% | [6] 12.6%

CC(=O)C(N=Nc1ccc(S(=O)(=O)NC2NCCC(C)N2)cc1)C(=O)Nc1ccccc1C (stereo not given)
inactive: [1] 55.1% | [2] 15.8% | [3] 48% | [4] 25.6% | [5] 0.7% | [6] 42.5%

N#CCCCCCCn1cnc2c(=S)nc[nH]c21
inactive: [1] 4.9% | [2] 9.55% | [3] 17.9% | [4] -13% | [5] -4.7% | [6] 22.4%

C(=N\N1CCN(/N=C/c2ccc3ccccc3n2)CC1)/c1ccc2ccccc2n1
inactive: [1] 38.1% | [2] 13.1% | [3] 11.9% | [4] 26.5% | [5] 1.5% | [6] 32.4%

CCCCCCC(C)NCC(=O)Nc1ccccc1C (stereo not given)
inactive: [1] -2.7% | [2] 14.2% | [3] 25.6% | [4] -44.7% | [5] 59.7% | [6] 30.6%

CC(C)COC1CN=NN1/C=C1\CCOC1=O (stereo not given)
inactive: [1] -4.2% | [2] 10.4% | [3] 14.3% | [4] -6.65% | [5] 24.2% | [6] -3%

O=c1[nH]nc(Sc2ccccc2)c(=O)[nH]1
inactive: [1] -11.8% | [2] -3.4% | [3] -12.6% | [4] -10.4% | [5] -11.4% | [6] -14.9%

C/C(C[n+]1ccccc1)=N\N=C(N)N
inactive: [1] -18.8% | [2] -9.05% | [3] -43.8% | [4] -20.5% | [5] -5.35% | [6] -9.2%

O=C1CSC(=NCCN=C2NC(=O)CS2)N1
inactive: [1] 10.5% | [2] 18.3% | [3] 9.25% | [4] 1.6% | [5] 15.1% | [6] 28.2%

COc1cc(NC(=O)CC(C)=O)cc(OC)c1
inactive: [1] -4% | [2] -5% | [3] -10% | [4] 3.2% | [5] -18.4% | [6] -2.5%

CC(=O)OCC1OC(n2c(O)c(/C=C3\C=Nc4ccccc43)sc2=S)C(OC(C)=O)C(OC(C)=O)C1OC(C)=O (stereo not given)
inactive: [1] 20.4% | [2] -11.7% | [3] -15.4% | [4] 18.9% | [5] -3.5% | [6] 4.9%

O=C1/C(=N\O)C2CCC1C2 (stereo not given)
inactive: [1] -11.2% | [2] 0.75% | [3] 0.3% | [4] 2.5% | [5] -9.2% | [6] 0.85%

CCOC(=O)c1c(Cl)c(CC)c(Cl)n2c1nc1ccccc12
inactive: [1] -12.7% | [2] -7.45% | [3] 14.8% | [4] -9.6% | [5] -2.8% | [6] 4.05%

NC(CCCCNCc1ccccc1O)C(=O)O (stereo not given)
inactive: [1] 10% | [2] 14.2% | [3] -1.7% | [4] 7.45% | [5] 20.7% | [6] 25.9%

CC(O)C(=O)N1CCCCC1 (stereo not given)
inactive: [1] 13.7% | [2] 9.5% | [3] -3.95% | [4] -8.35% | [5] 10.6% | [6] -23.1%

COc1ccc(CN2COc3c(ccc4ccccc34)C2)cc1
inactive: [1] 36.1% | [2] 22.9% | [3] 31.1% | [4] 17.4% | [5] 12.6% | [6] 30.9%

CC1(C)C/C(=C\c2cccc(Cl)c2)C(=O)c2ccccc21
inactive: [1] 11.8% | [2] 16.6% | [3] -0.75% | [4] -12.8% | [5] -5.65% | [6] 7.4%

COC(=O)NC(=Nc1ccc(Oc2ccccc2)cc1NC=O)NC(=O)OC
inactive: [1] 0.15% | [2] -14.8% | [3] -13.6% | [4] 25.4% | [5] 15.9% | [6] 11.5%

CCCCC1(O)C(=O)N(c2ccccc2)N(c2ccccc2)C1=O
inactive: [1] 17.2% | [2] 11.1% | [3] 7.45% | [4] 13.1% | [5] 22.4% | [6] 4.2%

O=c1ccc2c(O)cc(O)cc2o1
inactive: [1] -8.9% | [2] -5.9% | [3] -13.7% | [4] 5.05% | [5] 8.35% | [6] -8.5%

O=C(O)C(Br)C(O)c1ccccc1 (stereo not given)
inactive: [1] -5.15% | [2] -2.85% | [3] 0.85% | [4] 2.15% | [5] 4.25% | [6] -8.2%

CCOC(=O)C(=CC(CC)CC)C(=O)OCC
inactive: [1] 8.7% | [2] -18.4% | [3] -10.2% | [4] -4.1% | [5] -16.2% | [6] -0.85%

N#Cc1ccccc1NC(=O)C(=O)C(C(=O)c1ccncc1)C1OC(=O)c2ccccc21 (stereo not given)
inactive: [1] -2.55% | [2] -17.1% | [3] -31.3% | [4] 10.1% | [5] -0.65% | [6] 5.3%

Cc1ccccc1N=Cc1ccccc1O.[Co]
inactive: [1] 12.2% | [2] 11.2% | [3] 27.4% | [4] -17.4% | [5] 0.3% | [6] 32%

CC1(CBr)COC(c2ccccc2)(c2ccccc2)OC1
inactive: [1] 18.1% | [2] -2.4% | [3] 20.6% | [4] -31.4% | [5] -22.2% | [6] 28.5%

Cc1c(Cl)cc(C(C)(C)C)c(O)c1Cc1c(C)c(Cl)cc(C(C)(C)C)c1O
inactive: [1] 19.4% | [2] -8.3% | [3] -46.6% | [4] 12.3% | [5] 0% | [6] 1.95%

COC(=O)C1CN(Cc2ccccc2)C(=O)C1=O (stereo not given)
inactive: [1] -11.3% | [2] -8.75% | [3] 2.65% | [4] -5.1% | [5] 3.95% | [6] 15.2%

O=C(OCCN1CCOCC1)C1C[C@@H](O)CN1C(=O)c1ccc2c(c1)OCO2 (stereo not given in full)
inactive: [1] -10.8% | [2] -5.85% | [3] 7.7% | [4] 1.9% | [5] -14.2% | [6] 6.25%

CN(C)Cc1cc(N=Nc2ccccc2Cl)cc(CN(C)C)c1O
inactive: [1] -40.5% | [2] -19.1% | [3] -9.25% | [4] -14.3% | [5] 12.3% | [6] -13.4%

COC(=O)Nc1nc2ccc(SC)cc2c(=O)[nH]1
inactive: [1] -9.55% | [2] -5.55% | [3] 3.2% | [4] 6.45% | [5] -17.8% | [6] -29.6%

CON(C)S(=O)c1ccc([N+](=O)[O-])cc1 (stereo not given)
inactive: [1] 29.8% | [2] 19.1% | [3] 5.45% | [4] -15.6% | [5] -6.05% | [6] 22.1%

CCCCNC(=O)/C=C\C(=O)O
inactive: [1] 5.95% | [2] -10.3% | [3] -1.65% | [4] 2.75% | [5] -8.5% | [6] 1.45%

O=C(Cc1ccccc1)N(c1ccccc1)c1ccccc1
inactive: [1] 23.5% | [2] -9.25% | [3] 13% | [4] 14.7% | [5] 49.9% | [6] 5.9%

CC(C)CC(N)C(=O)NC(Cc1cc2ccccc2[nH]1)C(=O)O (stereo not given)
inactive: [1] 2.4% | [2] -6.25% | [3] 7.3% | [4] -17.9% | [5] 5.2% | [6] -0.4%

O=C(O)c1ccccc1Nc1nc2ccccc2o1
inactive: [1] -1.85% | [2] 2.15% | [3] -7.05% | [4] -26.6% | [5] 15.2% | [6] 0.25%

CC(C)OC1(c2ccccc2)OC(c2ccccc2)=CC1=O (stereo not given)
inactive: [1] 5.35% | [2] -17.1% | [3] -12.1% | [4] -7.4% | [5] 14.1% | [6] -0.8%
